In PubChem BioAssay (Tox21):
Values without a mark were called inactive. Records with an inconclusive call do not appear. A call without a number means that no potency is given here. Active and inactive are the calls of the source. Unless noted, calls come from the whole dose curve.

Assays:
[1] = qHTS assay to identify small molecule agonists of the sonic hedgehog signaling (Shh) pathway (AID 1259368);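 note: NIH/3T3-derived 3T3Gli1-Luc cells carrying a stable Gli1-driven firefly luciferase reporter; series mostly up to about 92 µM; nearly all actives have a fitted effect of over 15% in size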
Outline: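 3T3Gli1-Luc (NIH/3T3 clone, stable Gli1-Luc); 4 hr pre-incubation, then cpd in DMSO 24 hr, 37 C/5% CO2; luciferase reagent 30 min RT; luminescence.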

[2] = target: Estrogen receptor beta (Homo sapiens) (UniProt Q92731); assay: qHTS assay to identify small molecule agonists of the estrogen receptor beta (ER-beta) signaling pathway (AID 1259377; active = well fitted activation curve with a large enough effect in the signal ratio in the repeat runs, not every such curve was filed as active; the % refers to the signal ratio)
Sequence of Estrogen receptor beta (Homo sapiens) (Q92731 whole entry, looked up, the tested form may be a part): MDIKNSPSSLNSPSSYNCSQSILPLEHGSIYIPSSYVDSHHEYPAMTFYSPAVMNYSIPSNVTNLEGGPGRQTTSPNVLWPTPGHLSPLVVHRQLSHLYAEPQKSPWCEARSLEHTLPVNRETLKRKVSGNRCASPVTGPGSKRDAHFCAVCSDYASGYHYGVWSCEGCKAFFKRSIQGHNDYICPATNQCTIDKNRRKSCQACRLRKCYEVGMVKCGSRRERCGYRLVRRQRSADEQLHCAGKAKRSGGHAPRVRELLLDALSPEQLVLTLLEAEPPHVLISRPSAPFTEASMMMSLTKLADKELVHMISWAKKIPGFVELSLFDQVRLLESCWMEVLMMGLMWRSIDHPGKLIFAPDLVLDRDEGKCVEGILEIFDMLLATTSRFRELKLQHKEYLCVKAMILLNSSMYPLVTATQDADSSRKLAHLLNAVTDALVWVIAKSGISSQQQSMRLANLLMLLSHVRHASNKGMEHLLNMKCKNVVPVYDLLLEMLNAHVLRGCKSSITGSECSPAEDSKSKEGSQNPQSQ
Outline: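 Agonist mode cell assay in GripTite HEK293T cells expressing an ER-beta fusion that drives beta-lactamase from an Upstream Activator Sequence; 16 hr compound exposure at 37C, then 2 h LiveBLAzer B/G FRET substrate at room temperature, fluorescence read-out.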

[3] = qHTS assay to identify small molecule agonists of the estrogen receptor beta (ER-beta) signaling pathway - cell viability counter screen (AID 1259380; active = well fitted curve in the direction sought with a large enough effect in the repeat runs; an effect the other way counts as inactive or inconclusive; note: nearly all actives have a fitted effect of over 30% in size; note: potency is the fitted concentration of half-maximal effect)
Outline: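 HEK293T ER-beta-UAS-bla; 2% CS-FBS; 6 hr pre-plate, 16 hr cpd at 37C/5% CO2; LiveBLAzer read first, then CellTiter-Glo 30 min RT, luminescence.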

[4] = target: Androgen receptor (Homo sapiens) (UniProt P10275); assay: qHTS assay to identify small molecule agonists of the androgen receptor (AR) signaling pathway in the presence of an antagonist (AID 1259381); note: nearly all actives have a fitted effect of over 15% in size
Sequence of Androgen receptor (Homo sapiens) (P10275 whole entry, looked up): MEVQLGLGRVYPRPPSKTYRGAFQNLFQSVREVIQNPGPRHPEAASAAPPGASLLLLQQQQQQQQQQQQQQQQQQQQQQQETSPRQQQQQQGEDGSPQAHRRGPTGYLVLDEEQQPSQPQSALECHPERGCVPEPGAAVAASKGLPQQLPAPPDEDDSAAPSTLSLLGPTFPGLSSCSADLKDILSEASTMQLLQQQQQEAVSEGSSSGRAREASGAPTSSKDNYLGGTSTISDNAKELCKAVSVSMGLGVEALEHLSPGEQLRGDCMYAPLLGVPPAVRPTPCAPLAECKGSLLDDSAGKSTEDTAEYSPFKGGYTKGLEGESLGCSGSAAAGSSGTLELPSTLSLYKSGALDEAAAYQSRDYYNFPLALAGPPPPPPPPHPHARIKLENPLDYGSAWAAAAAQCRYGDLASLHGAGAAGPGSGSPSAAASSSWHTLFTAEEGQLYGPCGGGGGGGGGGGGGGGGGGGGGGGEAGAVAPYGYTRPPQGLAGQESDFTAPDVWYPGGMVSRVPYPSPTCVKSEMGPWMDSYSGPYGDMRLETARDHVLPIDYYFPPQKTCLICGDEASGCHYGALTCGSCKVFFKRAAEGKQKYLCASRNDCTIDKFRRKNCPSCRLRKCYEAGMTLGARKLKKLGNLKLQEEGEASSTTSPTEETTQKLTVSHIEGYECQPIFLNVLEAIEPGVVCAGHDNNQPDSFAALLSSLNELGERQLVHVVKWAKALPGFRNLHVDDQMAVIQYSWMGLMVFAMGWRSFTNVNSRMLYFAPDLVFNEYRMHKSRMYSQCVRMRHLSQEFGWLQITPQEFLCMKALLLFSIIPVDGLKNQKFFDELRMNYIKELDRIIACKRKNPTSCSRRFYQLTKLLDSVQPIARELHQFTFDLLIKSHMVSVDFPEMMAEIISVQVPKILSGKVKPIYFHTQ
Outline: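 MDA-kb2 cells, 3,000/well, rested 5hr at 37C/0% CO2 → nilutamide 3.0uM final or buffer → compounds, 15 conc. → 16hr at 37C → ONE-Glo, 30min RT → luminescence.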

[5] = qHTS assay to identify small molecule antagonists of the estrogen receptor beta (ER-beta) signaling pathway - cell viability counter screen (AID 1259382; active = well fitted curve in the direction sought with a large enough effect in the repeat runs; an effect the other way counts as inactive or inconclusive; note: nearly all actives have a fitted effect of over 55% in size; note: potency is the fitted concentration of half-maximal effect)
Outline: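 Cells: ER-beta-UAS-bla HEK293T, 2,000/well, 2% CS-FBS, 6 hr settle. Cpd + E2 (1nM final), 16 hr, 37C/5% CO2. Bla FRET substrate 2 hr RT, then CellTiter-Glo 30 min RT, luminescence.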

[6] = target: Estrogen receptor (Homo sapiens) (UniProt P03372); assay: qHTS assay to identify small molecule agonists of the estrogen receptor alpha (ER-alpha) signaling pathway in the presence of an antagonist (AID 1259383); note: top concentration of the series differs between compounds; nearly all actives have a fitted effect of over 15% in size
Sequence of Estrogen receptor (Homo sapiens) (P03372 whole entry, looked up): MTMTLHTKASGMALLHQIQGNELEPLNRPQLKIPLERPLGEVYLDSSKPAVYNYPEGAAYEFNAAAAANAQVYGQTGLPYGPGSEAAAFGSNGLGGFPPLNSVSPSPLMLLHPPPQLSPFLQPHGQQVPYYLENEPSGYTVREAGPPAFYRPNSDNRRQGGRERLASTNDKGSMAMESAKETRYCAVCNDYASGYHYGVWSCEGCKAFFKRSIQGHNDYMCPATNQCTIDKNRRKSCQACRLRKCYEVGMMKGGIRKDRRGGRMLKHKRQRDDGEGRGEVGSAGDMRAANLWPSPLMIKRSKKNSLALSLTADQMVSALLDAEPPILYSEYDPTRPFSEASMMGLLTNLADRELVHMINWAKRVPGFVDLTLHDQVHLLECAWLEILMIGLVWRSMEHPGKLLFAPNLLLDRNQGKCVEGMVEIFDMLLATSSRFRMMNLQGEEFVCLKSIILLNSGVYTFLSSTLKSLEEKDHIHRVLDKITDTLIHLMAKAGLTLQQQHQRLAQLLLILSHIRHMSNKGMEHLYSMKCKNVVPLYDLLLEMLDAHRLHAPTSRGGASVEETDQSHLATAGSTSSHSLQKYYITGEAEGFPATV
Outline: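 VM7Luc4E2, endog. ER-alpha + 4×ERE-luc; charcoal-stripped FBS, phenol red-free, 5 d; 24hr plating; +10.0nM ICI-182,780 (final); cpds 15 conc, 22hr, 37C/5% CO2; ONE-Glo luminescence.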

[7] = qHTS assay to identify small molecule agonists or antagonists of the thyroid stimulating hormone receptor (TSHR) signaling pathway - wild type cell line counter screen (AID 1259384)
Outline: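 Counter screen in untransfected Hek293: compounds (15-point titration, triplicate) plus phosphodiesterase inhibitor Ro20-1724 added after 18 h plating; 30 min RT. Intracellular cAMP via competitive d2/cryptate immunoassay, 1 h incubation.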

[8] = target: Thyrotropin receptor (Homo sapiens) (UniProt P16473); assay: qHTS assay to identify small molecule antagonists of the thyroid stimulating hormone receptor (TSHR) signaling pathway (AID 1259385); note: nearly all actives have a fitted effect of over 20% in size; note: potency is the fitted concentration of half-maximal effect
Sequence of Thyrotropin receptor (Homo sapiens) (P16473 whole entry, looked up): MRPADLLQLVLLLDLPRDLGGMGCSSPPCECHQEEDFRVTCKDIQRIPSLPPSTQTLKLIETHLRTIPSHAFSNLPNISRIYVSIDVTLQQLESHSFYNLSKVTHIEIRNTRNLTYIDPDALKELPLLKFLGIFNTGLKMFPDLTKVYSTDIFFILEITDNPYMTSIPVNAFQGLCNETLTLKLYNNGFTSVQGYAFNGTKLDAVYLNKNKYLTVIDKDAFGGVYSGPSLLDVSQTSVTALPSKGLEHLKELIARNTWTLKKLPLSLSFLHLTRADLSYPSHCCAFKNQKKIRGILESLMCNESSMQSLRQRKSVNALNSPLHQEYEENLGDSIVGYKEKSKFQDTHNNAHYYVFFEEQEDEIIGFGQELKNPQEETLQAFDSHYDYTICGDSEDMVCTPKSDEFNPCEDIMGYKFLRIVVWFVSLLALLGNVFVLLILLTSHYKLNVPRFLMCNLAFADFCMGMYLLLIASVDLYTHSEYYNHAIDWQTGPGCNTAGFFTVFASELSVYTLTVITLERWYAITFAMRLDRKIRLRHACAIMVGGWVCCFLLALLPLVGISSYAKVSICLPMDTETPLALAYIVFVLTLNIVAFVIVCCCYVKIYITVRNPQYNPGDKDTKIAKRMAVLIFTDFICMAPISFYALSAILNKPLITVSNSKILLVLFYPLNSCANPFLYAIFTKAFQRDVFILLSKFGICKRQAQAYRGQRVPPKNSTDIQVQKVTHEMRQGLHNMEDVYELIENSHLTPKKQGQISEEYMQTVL
Outline: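 Antagonist mode: compound-treated TSHR-expressing HEK293 cells were stimulated with 1.5 ng/mL TSH (final) in presence of Ro20-1724 for 30 min at RT. HTRF cAMP detection after 1 h; each compound tested at 15 concentrations, triplicate.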

[9] = target: Progesterone receptor (Homo sapiens) (UniProt P06401); assay: qHTS assay to identify small molecule agonists of the progesterone receptor (PR) signaling pathway (AID 1346784); note: nearly all actives have a fitted effect of over 30% in size
Sequence of Progesterone receptor (Homo sapiens) (P06401 whole entry, looked up): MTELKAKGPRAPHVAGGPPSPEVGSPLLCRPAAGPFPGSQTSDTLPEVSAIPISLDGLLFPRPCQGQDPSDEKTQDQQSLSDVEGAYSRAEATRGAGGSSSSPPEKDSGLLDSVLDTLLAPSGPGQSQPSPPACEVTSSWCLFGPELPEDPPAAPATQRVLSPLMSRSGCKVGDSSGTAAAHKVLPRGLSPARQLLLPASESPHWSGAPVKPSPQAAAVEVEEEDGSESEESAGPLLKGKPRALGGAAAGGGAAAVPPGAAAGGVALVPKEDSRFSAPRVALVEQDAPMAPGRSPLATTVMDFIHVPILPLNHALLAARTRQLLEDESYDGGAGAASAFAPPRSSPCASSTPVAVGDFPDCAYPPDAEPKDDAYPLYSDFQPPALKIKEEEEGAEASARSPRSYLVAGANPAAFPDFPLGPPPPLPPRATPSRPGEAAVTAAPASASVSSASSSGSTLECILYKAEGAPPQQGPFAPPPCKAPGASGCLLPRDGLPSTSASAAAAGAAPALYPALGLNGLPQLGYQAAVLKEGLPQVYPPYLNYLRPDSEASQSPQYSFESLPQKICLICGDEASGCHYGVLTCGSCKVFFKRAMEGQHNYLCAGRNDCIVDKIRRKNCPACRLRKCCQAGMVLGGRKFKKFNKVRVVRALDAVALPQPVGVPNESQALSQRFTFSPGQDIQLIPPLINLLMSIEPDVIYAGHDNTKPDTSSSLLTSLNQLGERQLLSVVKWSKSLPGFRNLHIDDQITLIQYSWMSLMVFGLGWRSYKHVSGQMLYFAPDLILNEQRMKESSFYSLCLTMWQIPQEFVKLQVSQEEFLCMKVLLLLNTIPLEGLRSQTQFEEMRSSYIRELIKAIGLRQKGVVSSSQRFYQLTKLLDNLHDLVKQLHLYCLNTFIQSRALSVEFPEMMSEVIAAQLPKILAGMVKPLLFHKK
Outline: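 Cells (PR-UAS-bla HEK 293T, GripTite) were plated in assay medium containing 2% charcoal-stripped FBS and incubated 6 hr. Test compounds in DMSO were added for 16 hr at 37C. FRET substrate was then loaded for 2 hr at room temperature before fluorescence reading.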

[10] = target: Progesterone receptor (Homo sapiens) (UniProt P06401); assay: qHTS assay to identify small molecule antagonists of the progesterone receptor (PR) signaling pathway (AID 1346795; active = well fitted inhibition curve with a large enough effect in the signal ratio in the repeat runs, not every such curve was filed as active; the % refers to the signal ratio; note: potency is the fitted concentration of half-maximal effect)
Outline: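 Antagonist mode: compounds tested against 1 nM (final) promegestone stimulation in HEK293T cells expressing PR-UAS-bla reporter, 16 hr at 37C, 5% CO2; beta-lactamase activity detected via B/G FRET substrate after 2 hr at room temperature.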

[11] = qHTS assay to identify small molecule antagonists of the progesterone receptor (PR) signaling pathway - cell viability counter screen (AID 1346798; active = well fitted curve in the direction sought with a large enough effect in the repeat runs; an effect the other way counts as inactive or inconclusive; note: nearly all actives have a fitted effect of over 50% in size; note: potency is the fitted concentration of half-maximal effect)
Outline: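 Counter screen for cytotoxicity: viability of PR-UAS-bla HEK293T cells was measured with CellTiter-Glo luminescence following 16 hr compound exposure in the presence of R5020.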

[12] = qHTS assay to identify small molecule antagonists of the TGF-beta/Smad signaling pathway - cell viability counter screen (AID 1346824; active = well fitted curve in the direction sought with a large enough effect in the repeat runs; an effect the other way counts as inactive or inconclusive; note: nearly all actives have a fitted effect of over 50% in size)
Outline: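 Cytotoxicity counter-screen run in the same wells as the beta-lactamase Smad reporter read: CellTiter-Glo luminescence after 30 min at room temperature. HEK 293T SBE-bla cells had 5 hr compound exposure at 37 C with TGF-beta1 (0.25 ng/mL stock).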

[13] = qHTS assay to identify small molecule agonists of the TGF-beta/Smad signaling pathway - cell viability counter screen (AID 1346829; active = well fitted curve in the direction sought with a large enough effect in the repeat runs; an effect the other way counts as inactive or inconclusive; note: top concentration of the series differs between compounds; nearly all actives have a fitted effect of over 45% in size)
Outline: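 After overnight seating at 37 C and 5% CO2, reporter cells got compounds for 5 hr and FRET substrate for 2 hr; cell viability then came from CellTiter-Glo luminescence.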

[14] = qHTS assay to identify small molecule agonists of the TGF-beta/Smad signaling pathway (AID 1346859; active = well fitted activation curve with a large enough effect in the signal ratio in the repeat runs, not every such curve was filed as active; the % refers to the signal ratio; note: series mostly up to about 77 µM)
Outline: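 Reporter line: HEK 293T with stably integrated SBE-controlled beta-lactamase. Compound exposure lasts 5 hr at 37 C and 5% CO2; substrate loading follows for 2 hr at room temperature, with emission read at 460 and 530 nm.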

[15] = qHTS assay to identify small molecule antagonists of the sonic hedgehog signaling (Shh) pathway (AID 1259369); note: potency is the fitted concentration of half-maximal effect; nearly all actives have a fitted effect of over 45% in size
Outline: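 3T3Gli1-Luc, conditioned-medium-stimulated, 24hr cpd, 37C/5% CO2; Gli1-driven firefly Luc luminescence after 30min RT with luciferase reagent. Cells plated 4hr before cpd.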

[16] = target: Estrogen receptor beta (Homo sapiens) (UniProt Q92731); assay: qHTS assay to identify small molecule antagonists of the estrogen receptor beta (ER-beta) signaling pathway (AID 1259378; active = well fitted inhibition curve with a large enough effect in the signal ratio in the repeat runs, not every such curve was filed as active; the % refers to the signal ratio)
Outline: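 Antagonist mode: compounds added to beta-lactamase reporter HEK293T ER-beta-UAS cells stimulated with E2 (1nM final), 16 hr at 37C. LiveBLAzer B/G FRET substrate, 2 hours room temperature, fluorescence read-out.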

[17] = qHTS assay to identify small molecule agonists of the androgen receptor (AR) signaling pathway in the presence of an antagonist - cell viability counter screen (AID 1259379; active = well fitted curve in the direction sought with a large enough effect in the repeat runs; an effect the other way counts as inactive or inconclusive;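 note: MDA-kb2 human breast cancer cells carrying an MMTV luciferase reporter; series mostly up to about 92 µM; nearly all actives have a fitted effect of over 25% in size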)
Outline: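 Cells: MDA-kb2 (MMTV-luc, AR and GR elements), 3,000/well, 5 hr settle. Added: nilutamide 3.0uM final, then compounds (15 conc.). Incubation: 16 hr, 37C, no CO2. Read-out: CellTiter-Fluor, 1 hr, fluorescence.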

[18] = qHTS assay to identify small molecule agonists of the progesterone receptor (PR) signaling pathway - cell viability counter screen (AID 1346799); note: nearly all actives have a fitted effect of over 45% in size
Outline: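 Cells (PR-UAS-bla HEK293T) are plated at 3,000/well in 2% charcoal-stripped FBS medium, rested 6 hr, dosed and incubated 16 hr at 37C. CellTiter-Glo is then added and luminescence measured after 30 min at room temperature.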

[19] = target: Thyrotropin-releasing hormone receptor (Homo sapiens) (UniProt P34981); assay: qHTS assay to identify small molecule antagonists of the thyrotropin-releasing hormone receptor (TRHR) signaling pathway (AID 1346877; active = well fitted inhibition curve with a large enough effect in the repeat runs, not every such curve was filed as active; note: series mostly up to about 51 µM)
Sequence of Thyrotropin-releasing hormone receptor (Homo sapiens) (P34981 whole entry, looked up): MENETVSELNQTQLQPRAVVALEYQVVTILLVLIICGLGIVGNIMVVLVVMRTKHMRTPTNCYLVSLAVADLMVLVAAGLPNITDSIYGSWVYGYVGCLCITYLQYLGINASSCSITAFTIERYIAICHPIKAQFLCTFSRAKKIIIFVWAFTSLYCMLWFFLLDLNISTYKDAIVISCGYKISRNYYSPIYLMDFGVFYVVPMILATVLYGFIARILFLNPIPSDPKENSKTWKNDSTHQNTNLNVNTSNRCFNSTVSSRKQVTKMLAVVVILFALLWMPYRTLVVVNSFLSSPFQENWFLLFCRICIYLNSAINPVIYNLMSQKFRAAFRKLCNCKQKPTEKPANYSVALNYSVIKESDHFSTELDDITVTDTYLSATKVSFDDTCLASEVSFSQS
Outline: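 Intracellular calcium fluorescence, read kinetically every second over 3 min, reports TRH-evoked signalling in HEK293 cells carrying TRHR. Test compounds were added 5 min ahead of a 1 nM TRH challenge.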

[20] = qHTS assay to identify small molecule agonists of the estrogen receptor alpha (ER-alpha) signaling pathway in the presence of an antagonist - cell viability counter screen (AID 1259386; active = well fitted curve in the direction sought with a large enough effect in the repeat runs; an effect the other way counts as inactive or inconclusive;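 note: series mostly up to about 92 µM; cells exposed to compounds for 22 h at 37 °C before the viability read; nearly all actives have a fitted effect of over 30% in size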)
Outline: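 VM7Luc4E2, stripped-serum pre-culture 5 d; 24hr plating; +ICI-182,780 10.0nM final; cpds 15 conc, 22hr, 37C/5% CO2; CellTiter-Fluor added at 21hr, fluorescence 1hr later.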

For `CCOc1ccc(Cc2nccc3cc(OCC)c(OCC)cc23)cc1OCC`, the Potency [1] was “inactive”, the Potency [2] was “inactive” and the Potency [3] was “inactive”. The Potency [4] was “inactive”, the Potency [5] was “inactive” and the Potency [6] was “inactive”. For the same compound, the outcome [7] was “inactive”, the Potency [8] was “inactive” and the Potency [9] was “inactive”. For the same compound, the Potency [10] was 16.8 µM (active), the Potency [11] was 18.8 µM (active) and the Potency [12] was “inactive”. The Potency [13] was “inactive” and the Potency [14] was “inactive”.

With `O=C1c2ccccc2C(=O)C1(O)O` the Potency [15] was 15.4 µM (active), the Potency [16] was “inactive” and the Potency [17] was “inactive”. For the same compound, the Potency [5] was “inactive”, the Potency [6] was “inactive” and the outcome [7] was “inactive”. For the same compound, the Potency [9] was “inactive”, the Potency [10] was “inactive” and the Potency [11] was “inactive”. For the same compound, the Potency [18] was “inactive” and the outcome [19] was “inactive”.

In the case of `CN(C)CCC=C1c2ccccc2C=Cc2ccccc21`, the Potency [1] is reported as “inactive”, the Potency [3] is reported as 26.6 µM (active) and the Potency [5] is reported as 29.8 µM (active). The Potency [6] was “inactive”, the outcome [7] was “inactive” and the Potency [8] was 29.8 µM (active). The Potency [20] was “inactive”, the Potency [9] was “inactive” and the Potency [12] was “inactive”. The Potency [13] was “inactive”, the Potency [14] was “inactive” and the outcome [19] was “inactive”.

For `C/C=C\C/C=C/CCCCCCCCOC(C)=O`, the Potency [1] was “inactive”, the Potency [17] was “inactive” and the Potency [3] was 61.1 µM (active). The Potency [6] was “inactive”, the outcome [7] was “inactive” and the Potency [8] was “inactive”. For the same compound, the Potency [9] was “inactive”, the Potency [12] was “inactive” and the Potency [13] was “inactive”. The Potency [14] was “inactive” and the outcome [19] was “inactive”.

For `O=C1NC(=O)c2cc([N+](=O)[O-])ccc21`, the Potency [1] was “inactive”, the Potency [16] was “inactive” and the Potency [3] was “inactive”. The Potency [4] was “inactive”, the Potency [5] was “inactive” and the Potency [6] was “inactive”. The outcome [7] was “inactive”, the Potency [8] was “inactive” and the Potency [20] was “inactive”. For the same compound, the Potency [9] was “inactive”, the Potency [10] was “inactive” and the Potency [11] was “inactive”. The Potency [18] was “inactive”, the Potency [13] was “inactive” and the Potency [14] was “inactive”.

With `CCCC(C(=O)OCCN(CC)CC)(c1ccccc1)c1ccccc1` the Potency [1] was “inactive”, the Potency [2] was “inactive” and the Potency [16] was “inactive”. For the same compound, the Potency [3] was 29.8 µM (active), the Potency [6] was “inactive” and the outcome [7] was “inactive”. For the same compound, the Potency [8] was “inactive”, the Potency [9] was “inactive” and the Potency [11] was “inactive”. The Potency [12] was “inactive”, the Potency [13] was “inactive” and the Potency [14] was “inactive”. For the same compound, the outcome [19] was “inactive”.

With `CC(C)Nc1cccnc1N1CCN(C(=O)c2cc3cc(NS(C)(=O)=O)ccc3[nH]2)CC1` the Potency [1] was “inactive”, the Potency [16] was “inactive” and the Potency [17] was “inactive”. For the same compound, the Potency [3] was 26.6 µM (active), the Potency [6] was “inactive” and the outcome [7] was “inactive”. The Potency [8] was “inactive”, the Potency [20] was “inactive” and the Potency [9] was “inactive”. For the same compound, the Potency [18] was “inactive”, the Potency [12] was “inactive” and the Potency [13] was “inactive”. For the same compound, the Potency [14] was “inactive”.
